From PubChem BioAssay
In the library only some 4.3% were active in any assay of this set; here they are far more common.
FGF22 binding: FGF22 (human) thermal shift binding; recombinant FGF22 thermal shift, SYPRO orange fluorescence; percent of sucrose octasulfate shift, DMSO zero; AID 651658; activity (Tm shift, normalised), % at 9.99 µM; Q9HCT0; actives 1.5% (n = 340,000);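 active means mean Tm shift, scaled 0 neutral to 100 positive control, at about 1.3% or above, every replicate too, limit read from the data; inconclusive means no clear call, values can overlap the other calls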
SMARCA2 activ: SMARCA2 function activation, primary screen; activation, % at 9.1 µM; actives 1% (n = 370,000); MG213 cells, MMTV-luciferase reporter, dexamethasone, overnight; in the data active means activation above about 7.8%;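 further: 0% = vehicle wells and 100% = reference activator wells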
Wnt bcat act: activators of Wnt/beta-catenin signaling; actives 1.2% (n = 300,000); AID 743398; Wnt/beta-catenin reporter cell assay, activator, plate reader; activation, % at 9.35 µM; in the data active means activation above about 30%, passing the limit was not always enough; inconclusive means no clear call, values can overlap the other calls;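 further: 0% = neutral control wells and 100% = positive control wells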
esBAF inh: SWI/SNF esBAF complex inhibition. mouse ES cells, Bmi1-luciferase knock-in reporter, 24 h; 100% = twice the neutral-well signal. reporter increase, % at 12.5 µM. actives 2% (n = 350,000). AID 602393; in the data active means activation above about 40%; inconclusive means no clear call, values can overlap the other calls;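 further: 0% = median of the plate's neutral control wells and 100% = double that signal; a rise in the Bmi1 reporter signal indicates esBAF inhibition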
AF4-AF9 inh: MLL-AF4/AF9 protein interaction inhibition; actives 0.47% (n = 350,000); inhibition, % at 10 µM; AlphaScreen, biotin-AF4 peptide binding to FLAG-AF9; P42568; AID 651704;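 active means every replicate reaching a set inhibition limit, whatever the replicate mean, cut at about 25% in these data; inconclusive means mean inhibition reaches that limit but some replicates miss it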;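 further: 0% = plate neutral control median and 100% = total signal loss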
Target sequence (P42568 whole entry, looked up): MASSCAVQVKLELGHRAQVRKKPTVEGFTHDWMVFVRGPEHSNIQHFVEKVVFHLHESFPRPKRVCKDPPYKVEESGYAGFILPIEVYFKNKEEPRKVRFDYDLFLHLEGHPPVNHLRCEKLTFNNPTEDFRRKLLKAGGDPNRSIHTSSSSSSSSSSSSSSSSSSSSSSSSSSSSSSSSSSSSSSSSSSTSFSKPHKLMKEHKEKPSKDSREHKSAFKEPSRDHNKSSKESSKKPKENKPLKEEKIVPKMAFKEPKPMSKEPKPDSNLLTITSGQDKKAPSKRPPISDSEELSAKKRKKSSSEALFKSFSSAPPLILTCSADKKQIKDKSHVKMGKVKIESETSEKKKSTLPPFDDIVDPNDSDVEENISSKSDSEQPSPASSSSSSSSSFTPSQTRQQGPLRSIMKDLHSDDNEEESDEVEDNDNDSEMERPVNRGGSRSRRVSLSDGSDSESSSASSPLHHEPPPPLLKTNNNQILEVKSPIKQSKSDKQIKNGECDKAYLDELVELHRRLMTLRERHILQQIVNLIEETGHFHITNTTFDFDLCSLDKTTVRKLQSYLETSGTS
MITF TRPM1 HTS: activators of MITF-driven TRPM1 promoter activity in SK-MEL-5 cells | activation, % at 12.5 µM | SK-MEL-5 TRPM1-promoter luciferase, 24 h; % of positive control, neutral wells = 0 | actives 0.75% (n = 300,000);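 active means mean activation of at least 80% with every replicate also reaching 80%; inconclusive means mean reaches 80% but some replicate falls short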;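 further: 0% = neutral control wells and 100% = parthenolide positive control wells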
SMARCA2 act conf: SMARCA2 activation, confirmation screen | shares compounds with SMARCA2 activ | MG213 cells, MMTV-luciferase with dexamethasone, luminescence, overnight; MG213 cells expressing E1A, Rb sequestered; DMSO wells 0%, reference activator 100% | activation, % at 9.1 µM | actives 30% (n = 3,500) | AID 652260;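 active means activation above its plate's cutoff, the mean activation of tested wells plus 3 SD, cut at about 7.9% in these data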
VP16 Luc act: counter-screen for SMARCA2 activators: GAL4-VP16 luciferase reporter activation; shares compounds with SMARCA2 activ; HEK293 GAL4-VP16 pG5luc reporter, luciferase luminescence; scaled: DMSO wells 0%, SAHA wells 100%; activation, % at 9.1 µM; actives 41% (n = 3,500); AID 686939;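 active means activation above the solvent-only control well mean plus 3 SD, averaged across control plates, cut at about 5.2% in these data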
* marks the source's active call; other numbers are inactive results; ? = inconclusive; . = not tested or not shown.

SMILES	FGF22 binding	SMARCA2 activ	Wnt bcat act	esBAF inh	AF4-AF9 inh	MITF TRPM1 HTS	SMARCA2 act conf	VP16 Luc act
CO[C@@H]1CC[C@@H]2CCN(C)C(=O)[C@@H](C)N(C)C(=O)c3cc(C#N)ccc3OC[C@H]1O2	0	.	.	1	1	.	.	.
COCCN1CCn2c(nc3cc(NC(=O)c4cccs4)ccc32)C1	.	-1	.	1	.	14	.	.
NC(=O)c1ccccc1N/C=C/C(=O)c1ccccc1	.	8.0*	48*	-13	.	.	11*	9.8*
CS(=O)(=O)Nc1cccc(C2=NN(S(C)(=O)=O)C(c3ccc4c(c3)OCO4)C2)c1 (stereo not drawn)	.	9.1*	5	.	.	3	6	7.1*
O=C(NC1CCN(Cc2ccccc2)CC1)c1cccc(Br)c1	0	0	0	-1	-7	-7	.	.
Cc1ccc(NC(=O)c2ccc(OC(=O)c3cc4ccccc4o3)cc2)cc1	.	9.1*	43*	60*	.	60	7	14*
CCc1ccc(-n2nc3cc(C)c(N)cc3n2)cc1	0	11*	4	-61	-1	-4	5	13*
CN1CCN(c2ccc(NC(=O)c3sc4ccccc4c3Cl)cc2)CC1	0	8.4*	-2	-46	1	12	1	3
Cc1nnc(Oc2ccccc2)c2ccccc12	.	3	4	18	.	36	.	.
CC1CCCCN1C(=O)c1cc(-c2ccc3c(c2)OCO3)on1 (stereo not drawn)	0	9.2*	36*	31	-3	139*	6	12*
O=c1cc(-c2ccccc2)[nH]c2cc(Cl)ccc12	0	0	-13	-6	-3	-9	.	.
O=C(NCCC1=CCCCC1)c1ccc([N+](=O)[O-])cc1	.	9.5*	28	.	.	51	13*	12*
Cc1ccccc1CCN(C(=O)CN1C(=O)c2ccccc2S1(=O)=O)C(C(=O)NCC1CCCO1)c1ccncc1 (stereo not drawn)	.	9.0*	-1	.	.	1	-1	1
C[C@@H]1CN([C@H](C)CO)C(=O)c2cc(NC(=O)Nc3ccc(F)cc3)ccc2O[C@@H]1CN(C)Cc1ccncc1	0	.	.	6	1	.	.	.
CCCCCCCCNc1nc(Cl)nc(NCc2ccco2)n1	.	11*	-1	.	.	-3	0	0
Cc1noc(C)c1NC(=O)N[C@H]1CC[C@H](CCNC(=O)C2CCC2)O[C@H]1CO	0	.	.	-4	-3	.	.	.
CCCC#Cc1cnc2c(c1)C(=O)N([C@H](C)CO)C[C@H](C)[C@H](CN(C)C(=O)NCCC)O2	0	.	.	-4	-3	.	.	.
S=c1[nH]ncn1/N=C/c1ccc(Br)cc1	.	0	.	.	.	-2	.	.
CCOC(=O)C1CN(S(C)(=O)=O)c2cc(CC(=O)OC)ccc2O1 (stereo not drawn)	0	8.2*	-12	.	1	5	-1	1
COc1ccc(S(=O)(=O)N(C)C[C@@H]2Oc3c(NS(=O)(=O)c4ccc(F)cc4)cccc3C(=O)N([C@@H](C)CO)C[C@@H]2C)cc1	0	.	.	-3	.	.	.	.
O=C(NCc1ccccc1)c1sc(=S)n2c1[nH]c(=O)c1ccccc12	.	-3	-1	-5	.	.	.	.
O=C1CN(c2ccccc2)C(=S)N1C(=O)c1ccc(Br)cc1	0	8.8*	0	?	-1	.	7	16*
COC(=O)c1ccc(NC(=S)NC2c3ccccc3CC2O)cc1 (stereo not drawn)	43	8.3*	-1	.	3	3	4	0
O=C(c1ccc(Br)cc1)N1CCC(C(=O)N2CCN(c3ccccc3)CC2)CC1	0	-3	-1	.	1	-4	.	.
Cc1ccc(C(=O)Nc2cc(Cl)ccc2OC(=O)c2ccc(C)cc2)cc1	.	8.0*	.	.	.	.	7	10*
SMILES	FGF22 binding	SMARCA2 activ	Wnt bcat act	esBAF inh	AF4-AF9 inh	MITF TRPM1 HTS	SMARCA2 act conf	VP16 Luc act
C[C@@H]1CN([C@@H](C)CO)C(=O)c2cccc(NC(=O)Nc3ccc4c(c3)OCO4)c2O[C@H]1CN(C)Cc1ccc(C(F)(F)F)cc1	-1	.	.	26	2	.	.	.
O=C(NC[C@H]1[C@@H](c2ccccc2)[C@H](CO)N1C(=O)C1CC1)NC1CCCC1	-1	.	.	-4	-15	.	.	.
COc1cc(F)ccc1-c1csc(C(NC(C)=O)c2cccc(F)c2)n1 (stereo not drawn)	0	10*	-1	-1	-1	.	2	1
COc1ccc(S(=O)(=O)N(C)C[C@@H]2OCCCC[C@H](C)Oc3ccc(NC(=O)Nc4ccc(C(F)(F)F)cc4)cc3C(=O)N([C@H](C)CO)C[C@@H]2C)cc1	1	.	.	-4	-11	.	.	.
c1ccc(C2OCC3(CO2)COC(c2ccccc2)OC3)cc1 (stereo not drawn)	.	-2	-3	-3	.	.	.	.
O=C(/C=C/c1ccccc1[N+](=O)[O-])OCC(=O)c1ccccc1	0	10*	-2	.	1	25	8.0*	2
Nc1ccc2c(c1)Cc1cc(N)c(Br)cc1-2	0	4	-5	.	15	23	.	.
C[C@H]1CCCCO[C@@H](CN(C)C(=O)Cc2ccccc2)[C@@H](C)CN([C@@H](C)CO)C(=O)c2cc(NC(=O)Cc3ccccc3)ccc2O1	0	.	.	-2	4	.	.	.
O=C(Cn1ncc(Cl)c(Cl)c1=O)c1ccc(Cl)cc1	.	20*	.	.	.	-81	-15	2
CC(C)NC(=O)N(C)C[C@H]1Oc2cc(C3=CCCC3)ccc2S(=O)(=O)N([C@H](C)CO)C[C@H]1C	0	.	.	-5	-7	.	.	.
Cc1nn(-c2ccccc2)c2sc(C(=O)N3CCC4(CC3)OCCO4)cc12	.	-5	.	.	.	.	.	.
CCOC(=O)c1ccc2[nH]c3c(c2c1)CCCC3	0	13*	20	66*	8	63	7	8.9*
COc1ccccc1OCCC(=O)Nc1ccc2c(c1)OCO2	0	-1	-2	18	-1	12	.	.
Cc1ccc(C(=O)Cn2cncn2)cc1	0	10*	13	-4	1	11	-2	0
CCOC(=O)C1=C(C)c2ccccc2N(C(=O)OC)C1(C)C(=O)OCC (stereo not drawn)	0	8.1*	-1	14	-2	-10	1	-1
